This passage reports log2 fold change results from the supplement of paper PMC12819154, “High-throughput peptide-centric local stability assay extends protein–ligand identification to membrane proteins, tissues and bacteria” (Nature Structural & Molecular Biology, 2025).
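Note: lysate desalted by size exclusion to strip endogenous ATP, peptide intensities built from DIA-NN precursor signals, and peptides missing any value discarded before comparison.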

Compound in this assay: Nc1ncnc2c1ncn2[C@@H]1O[C@H](COP(=O)(O)OP(=O)(O)OP(=O)(O)O)[C@@H](O)[C@H]1O [adenosine 5'-triphosphate]
Briefly: log2 fold change of tryptic peptide abundance, ligand vs vehicle (limited proteolysis) (log2 ratio); higher = more trypsin-susceptible (destabilized). The settings on record: ligand concentration: 5 mM; sample: E. coli desalted lysate; replicate design: treated before aliquoting. As for the experimental part:
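HT-PELSA: desalted E. coli K-12 BW25113 lysate (with 12 mM MgCl2) incubated with 5 mM ATP (pH 7) or water for 30 min at 25 C, then a 4 min trypsin pulse at 22 C. Peptides were quantified by DIA-MS (4 replicates). Value is the peptide log2 fold change (treated/control); negative = stabilized. Scale: negative = ligand-stabilized region.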
As to “UniProt P37327 (peptide sequence: AMAIHEHIR, peptide start residue: 37)”, the log2 fold change was -0.62.

On to “UniProt P76909 (peptide sequence: SGLEGAFHQDPATLSGGQR, peptide start residue: 121)”, for which the log2 fold change was 0.631.

Turning to “UniProt P37636 (peptide sequence: QDYDTAR, peptide start residue: 137)”, the log2 fold change came out at 0.264.

With “UniProt P26281 (peptide sequence: ALGDIPESHILTVSSFYR, peptide start residue: 25)”, the log2 fold change is -3.29.

As for “UniProt P75968 (peptide sequence: HLIIKPLSR, peptide start residue: 102)”, the log2 fold change is -1.04.

For the target “UniProt P17117 (peptide sequence: ESRPFILDYLHK, peptide start residue: 223)”, the log2 fold change is 1.13.

For “UniProt P75974 (peptide sequence: LIEDGTQR, peptide start residue: 178)”, the log2 fold change worked out at 0.336.

For “UniProt P35340 (peptide sequence: MTLTEIVAKIDTGAEKR, peptide start residue: 186)”, the log2 fold change turned out to be 1.22.

Take “UniProt P77293 (peptide sequence: GILSWVGGK, peptide start residue: 179)”: the log2 fold change was -0.543.

Consider “UniProt P77433 (peptide sequence: GEFLNNVAQALGRPLR, peptide start residue: 5)”, for which the log2 fold change is 0.243.

In the case of “UniProt P23830 (peptide sequence: EALGVLHFK, peptide start residue: 132)”, the log2 fold change was -0.891.

With “UniProt P52129 (peptide sequence: LQIQGRPLSCYR, peptide start residue: 161)”, the log2 fold change came to 0.646.

Consider “UniProt P26646 (peptide sequence: ESTHEYLK, peptide start residue: 181)”, for which the log2 fold change is 0.217.

Take “UniProt P21499 (peptide sequence: DGQLVFTR, peptide start residue: 65)”: the log2 fold change was -0.675.

With “UniProt P21420 (peptide sequence: HYFSSNDADDGDTTYAR, peptide start residue: 44)”, the log2 fold change was -0.336.

“UniProt P15640 (peptide sequence: TSEWDER, peptide start residue: 323)”: the log2 fold change is -1.28.

On to “UniProt P77735 (peptide sequence: LGMDYVDILQIHR, peptide start residue: 116)”, for which the log2 fold change is -0.843.

Consider “UniProt P21507 (peptide sequence: DVLGSAPTGTGK, peptide start residue: 43)”, for which the log2 fold change was -3.34.

“UniProt P0AFU4 (peptide sequence: LMTASWPGNVR, peptide start residue: 344)”: the log2 fold change was -1.31.

As for “UniProt P0AFI5 (peptide sequence: YTHFADASR, peptide start residue: 264)”, the log2 fold change was -0.35.

Turning to “UniProt P28630 (peptide sequence: LSLLWPDGK, peptide start residue: 188)”, the log2 fold change was -0.437.

Regarding “UniProt Q47622 (peptide sequence: KMNADDVVFTFQR, peptide start residue: 117)”, the log2 fold change was 1.14.

As to “UniProt P71298 (peptide sequence: QNRPTVTAHAYR, peptide start residue: 218)”, the log2 fold change was -1.54.

For the target “UniProt P31808 (peptide sequence: TGMTFDAQPGR, peptide start residue: 236)”, the log2 fold change is -0.533.

Take “UniProt P08201 (peptide sequence: LIVSEDNK, peptide start residue: 359)”: the log2 fold change was 1.35.

For the target “UniProt P09152 (peptide sequence: GHEFMLK, peptide start residue: 724)”, the log2 fold change came out at 0.491.

As to “UniProt P39343 (peptide sequence: IKNNDHNHNTVDLGYQIYHGNTL, peptide start residue: 310)”, the log2 fold change is -0.756.

For the target “UniProt P77395 (peptide sequence: RQLYALLY, peptide start residue: 277)”, the log2 fold change worked out at 0.6.

Consider “UniProt P77608 (peptide sequence: AAEQGEAIAPLR, peptide start residue: 16)”, for which the log2 fold change turned out to be 0.736.

On to “UniProt P33029 (peptide sequence: AHQALLTDR, peptide start residue: 38)”, for which the log2 fold change is -0.503.

As to “UniProt P77756 (peptide sequence: HRAEIDVAR, peptide start residue: 39)”, the log2 fold change was -2.3.

Regarding “UniProt P10371 (peptide sequence: DYGNDPLPR, peptide start residue: 26)”, the log2 fold change is -0.955.

Turning to “UniProt P46859 (peptide sequence: GDFDVIESR, peptide start residue: 112)”, the log2 fold change is -0.658.

Turning to “UniProt P04993 (peptide sequence: YLDLLQAR, peptide start residue: 418)”, the log2 fold change was -1.02.

On to “UniProt P37692 (peptide sequence: AYVLPNSFK, peptide start residue: 84)”, for which the log2 fold change is -1.08.

As to “UniProt P39310 (peptide sequence: VWHAPDNFR, peptide start residue: 14)”, the log2 fold change is -0.8.

As for “UniProt P45541 (peptide sequence: TGMFTCGHQR, peptide start residue: 3)”, the log2 fold change is -1.14.

Take “UniProt P64602 (peptide sequence: GITCIDLSR, peptide start residue: 38)”: the log2 fold change came to 0.802.

“UniProt P23898 (peptide sequence: SSLDNVYWQK, peptide start residue: 137)”: the log2 fold change came out at 0.793.

“UniProt P42630 (peptide sequence: ITAWKGQEELLSK, peptide start residue: 129)”: the log2 fold change is 0.565.
